Activity calls are given as the source filed them. Rule for the calls: active = hit-call score of the fitted dose curve at least 0.9, where 1 is the maximum; inactive = score below 0.9.

Test [1] is described as follows: ATG_CRE_CIS: Attagene CIS-FACTORIAL HepG2 Assay for human cAMP Responsive Element (CRE) binding protein 3 (AID 2282926). As to conditions: HepG2 CRE cis-reporter, Attagene multiplexed mRNA; actives raise or lower the signal. Put shortly:
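HepG2 cells transiently transfected with cis-element-driven multiple reporter transcription units; CRE reporter mRNA measured 24 h after dosing by RT-PCR, 6-FAM labelling, HpaI digestion and capillary electrophoresis. Bidirectional fit versus DMSO baseline.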

The target of test [2] is CCAAT/enhancer-binding protein beta (Homo sapiens) (UniProt P17676). Briefly: ATG_C_EBP_CIS: Attagene CIS-FACTORIAL HepG2 Assay for human CCAAT/Enhancer Binding Protein (C/EBP) beta (AID 2282927). The following applies: HepG2 Attagene cis-factorial transcription factor reporter; actives raise or lower the signal. The method in brief: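 RT-PCR/capillary electrophoresis fluorescence of reporter mRNA, 24 h post-dose, in HepG2 cells carrying transfected cis-promoter reporter units. Bidirectional curve fitting against DMSO baseline captures gain or loss of signal.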
Chain of CCAAT/enhancer-binding protein beta (Homo sapiens) (P17676 whole entry, looked up): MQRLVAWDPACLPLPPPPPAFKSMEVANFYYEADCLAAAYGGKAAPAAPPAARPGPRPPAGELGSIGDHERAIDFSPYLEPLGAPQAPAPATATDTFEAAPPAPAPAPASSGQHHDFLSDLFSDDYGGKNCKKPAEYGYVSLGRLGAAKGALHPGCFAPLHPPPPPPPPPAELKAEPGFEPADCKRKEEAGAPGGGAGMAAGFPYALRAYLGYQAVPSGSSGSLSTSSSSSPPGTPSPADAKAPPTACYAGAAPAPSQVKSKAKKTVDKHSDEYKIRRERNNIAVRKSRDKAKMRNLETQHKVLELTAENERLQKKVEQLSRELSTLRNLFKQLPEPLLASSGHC

Test [3] can be described thus: ATG_CMV_CIS: Attagene CIS-FACTORIAL HepG2 Assay for human CMV (Internal Marker) (AID 2282928).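 Note: endpoint acts as a background internal control marker rather than a target.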 The following applies: HepG2 CMV promoter reporter, transcription factor profiling; actives raise or lower the signal. The method in brief: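 Endogenous transcription factor activity read in HepG2 via transfected cis-promoter reporter units. After 24 h dosing, reporter mRNA measured by RT-PCR/capillary electrophoresis; gain or loss of signal fit relative to DMSO.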

The nature of test [4]: ATG_DR4_LXR_CIS: Attagene CIS-FACTORIAL HepG2 Assay for human Liver X Receptor (LXR), DR4 submotif (AID 2282929). The following applies: HepG2 Attagene DR4 cis-reporter, mRNA transcription; actives raise or lower the signal. The method in brief:
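After transient transfection with multiplexed cis-promoter reporter units, HepG2 cells received test chemicals for 24 h. Reporter mRNA induction, detected by fluorescence after RT-PCR and capillary electrophoresis, was scored relative to DMSO.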

Test [5] in a line: ATG_AP_1_CIS: Attagene CIS-FACTORIAL HepG2 Assay for human Activator Protein 1 (AP-1) (AID 2282931). As to conditions: HepG2 Attagene cis-factorial AP-1 reporter mRNA; actives raise or lower the signal. The method in brief: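 After 24 h incubation with test chemical, RNA from transfected HepG2 cells was reverse-transcribed, amplified, fluorescently labelled and digested before capillary electrophoresis. Reporters were driven by cis-regulatory promoters; activity fitted bidirectionally versus DMSO.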

Test [6] can be described thus: ATG_BRE_CIS: Attagene CIS-FACTORIAL HepG2 Assay for human Bone Morphogenetic Protein (BMP) Response Element (BRE) (AID 2282933). The following applies: HepG2 BMP response element reporter, Attagene transcription factor profiling; actives raise or lower the signal. Put shortly: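 Gain- or loss-of-signal was derived by bidirectional fitting against DMSO controls. The signal came from reporter mRNA, measured by RT-PCR and capillary electrophoresis, in HepG2 cells transiently carrying multiple reporter units and dosed for 24 h.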

Test [7] is described as follows: ATG_E_Box_CIS: Attagene CIS-FACTORIAL HepG2 Assay for human Enhancer Box (E-box) (AID 2282936). The following applies: HepG2 E-box cis-reporter transcription, actives raise or lower the signal. The method in brief:
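HepG2 cells transiently transfected with multiplexed cis-element reporter units sensing endogenous transcription factor activity; 24 h compound exposure. Reporter mRNA measured by RT-PCR, 6-FAM primer extension, HpaI digestion and capillary electrophoresis; bidirectional fit versus DMSO.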

Test [8] is described as follows: ATG_M_19_CIS: Attagene CIS-FACTORIAL HepG2 Assay for M19 Transcription Factor (Internal Marker) (AID 2282939). The following applies: HepG2 Attagene CIS-FACTORIAL M19 internal marker reporter; actives raise or lower the signal. The method in brief:
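Following a 24 h exposure, RNA from transfected HepG2 cells was reverse-transcribed, PCR-amplified with reporter-specific primers, end-labelled with 6-FAM and HpaI-digested before capillary separation. Values represent gain or loss versus DMSO.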

Test [9] in a line: ATG_GATA_CIS: Attagene CIS-FACTORIAL HepG2 Assay for human GATA Binding Protein (AID 2282944). As to conditions: HepG2 GATA cis-element reporter, Attagene multiplex mRNA; actives raise or lower the signal. Put shortly: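 DMSO serves as negative control and baseline for bidirectional fitting of reporter mRNA changes. HepG2 cells bearing transiently transfected cis-promoter reporters were exposed 24 h; transcripts detected via RT-PCR and capillary electrophoresis.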

A short description of test [10]: ATG_ISRE_CIS: Attagene CIS-FACTORIAL HepG2 Assay for human Interferon Regulatory Factor 1 (IRF1) binding to an Interferon-Stimulated Response Element (ISRE) (AID 2282948). As to conditions: HepG2 ISRE cis-reporter (Attagene), mRNA transcription readout; actives raise or lower the signal. Put shortly:
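Transfected HepG2 (multiple reporter transcription units, cis elements) dosed 24 h. RNA → oligo(dT) RT → PCR → 6-FAM primer extension → HpaI → CE. DMSO = negative control/baseline.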

Test [11] is described as follows: ATG_M_32_CIS: Attagene CIS-FACTORIAL HepG2 Assay for M32 Transcription Factor (Internal Marker) (AID 2282949).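 Note: background control marker of the multiplexed CIS panel rather than a real target.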 The following applies: HepG2 Attagene cis-factorial M32 reporter, mRNA; actives raise or lower the signal. Put shortly:
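Internal background marker read-out: RT-PCR/capillary electrophoresis fluorescence of reporter transcripts from transiently transfected HepG2 cells after 24 h chemical exposure. Activity fitted bidirectionally relative to DMSO negative control.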

Test [12] can be described thus: ATG_M_06_CIS: Attagene CIS-FACTORIAL HepG2 Assay for M06 Transcription Factor (Internal Marker) (AID 2282950). As to conditions: HepG2 Attagene CIS-FACTORIAL M06 internal marker reporter; actives raise or lower the signal. The method in brief:
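Fluorescence-labelled RT-PCR products from cis-promoter reporter units, cut with HpaI and resolved by capillary electrophoresis, give the signal. Cells are human HepG2, dosed for 24 h. Serves as background control, fitted relative to DMSO.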

Test [13] can be described thus: ATG_MRE_CIS: Attagene CIS-FACTORIAL HepG2 Assay for human Metal Responsive Element (MRE) (AID 2282954). As to conditions: HepG2 MRE cis-reporter transcription, Attagene multiplex; actives raise or lower the signal. Put shortly: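 HepG2 cells transiently transfected with multiple cis-element reporter units measure endogenous MTF1-driven transcription. After 24 h compound exposure, reporter mRNA is quantified by RT-PCR with 6-FAM labelling, HpaI digestion and capillary electrophoresis; bidirectional fits versus DMSO.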

Test [14] addresses Paired box protein Pax-6 (Homo sapiens) (UniProt P26367). In words: ATG_Pax6_CIS: Attagene CIS-FACTORIAL HepG2 Assay for human Paired Box 6 (PAX6) (AID 2282956). The following applies: HepG2 CIS-FACTORIAL PAX6 reporter transcription, RNA readout; actives raise or lower the signal. The method in brief:
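Transient MRTU transfection of HepG2 → compound exposure 24 h → TriZol RNA, oligo(dT) RT → PCR, 6-FAM primer extension, HpaI cut → capillary electrophoresis; activity fitted both directions against DMSO.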

A short description of test [15]: ATG_PXRE_CIS: Attagene CIS-FACTORIAL HepG2 Assay for human Pregnane X Receptor Element (PXRE) (AID 2282957). The following applies: HepG2 Attagene CIS-FACTORIAL PXRE reporter, mRNA; actives raise or lower the signal. Put shortly: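 HepG2 cells transiently transfected with cis-element-driven multiplexed reporter units; after 24 h chemical exposure, reporter mRNA measured by RT-PCR, 6-FAM labelling, HpaI digestion and capillary electrophoresis. Bidirectional fitting relative to DMSO.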

Test [16] can be described thus: ATG_Sox_CIS: Attagene CIS-FACTORIAL HepG2 Assay for human SRY-box transcription factor (SOX) (AID 2282960). The following applies: HepG2 Attagene cis-factorial SOX reporter, mRNA; actives raise or lower the signal. Put shortly: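 Using transiently transfected HepG2 cells, reporter transcription driven by cis elements was assessed 24 h after dosing. Signal was fluorescence of capillary-separated RT-PCR products, with DMSO defining baseline activity.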

For test [17], the target named is Transcription factor Sp1 (Homo sapiens) (UniProt P08047). Briefly: ATG_Sp1_CIS: Attagene CIS-FACTORIAL HepG2 Assay for human Specificity Protein 1 (Sp1) (AID 2282961). The following applies: HepG2 Sp1 cis-reporter transcription, actives raise or lower the signal. Put shortly: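 After transient transfection of HepG2 cells with cis-promoter reporter units and 24 h chemical treatment, reporter transcripts were quantified by RT-PCR and capillary electrophoresis fluorescence. Gain- and loss-of-signal fitted against DMSO.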
Chain of Transcription factor Sp1 (Homo sapiens) (P08047 whole entry, looked up): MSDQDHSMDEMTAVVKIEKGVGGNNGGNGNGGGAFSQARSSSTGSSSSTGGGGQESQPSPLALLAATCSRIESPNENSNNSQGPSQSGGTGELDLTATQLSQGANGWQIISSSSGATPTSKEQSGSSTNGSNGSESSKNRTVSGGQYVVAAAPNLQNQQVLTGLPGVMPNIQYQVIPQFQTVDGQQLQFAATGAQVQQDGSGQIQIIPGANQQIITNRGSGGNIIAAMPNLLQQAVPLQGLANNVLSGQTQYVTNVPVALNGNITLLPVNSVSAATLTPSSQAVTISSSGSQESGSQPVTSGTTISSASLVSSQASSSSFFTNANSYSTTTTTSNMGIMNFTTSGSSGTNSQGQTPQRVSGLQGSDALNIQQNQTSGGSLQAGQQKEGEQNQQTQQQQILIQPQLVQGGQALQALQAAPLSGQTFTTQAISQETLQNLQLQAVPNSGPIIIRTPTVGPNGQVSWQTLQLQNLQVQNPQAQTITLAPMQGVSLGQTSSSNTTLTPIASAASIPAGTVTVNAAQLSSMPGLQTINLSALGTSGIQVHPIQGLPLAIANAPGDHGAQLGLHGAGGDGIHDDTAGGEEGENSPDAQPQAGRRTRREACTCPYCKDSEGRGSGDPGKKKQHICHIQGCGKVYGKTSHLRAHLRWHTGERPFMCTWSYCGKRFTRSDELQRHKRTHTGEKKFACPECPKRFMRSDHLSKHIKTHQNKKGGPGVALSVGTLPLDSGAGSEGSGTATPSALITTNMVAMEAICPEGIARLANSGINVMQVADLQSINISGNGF

Test [18] is described as follows: ATG_TA_CIS: Attagene CIS-FACTORIAL HepG2 Assay for human TA Basal Promoter (AID 2282964). As to conditions: HepG2 Attagene CIS-factorial TA basal promoter reporter; actives raise or lower the signal. Put shortly: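 Multiplexed mRNA reporter assay, HepG2, 24 h. Reporter cDNA amplified, 6-FAM primer-extended, HpaI-cut, CE-sized; DMSO = negative control and baseline.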

Test [19] in a line: ATG_TCF_b_cat_CIS: Attagene CIS-FACTORIAL HepG2 Assay for human T-Cell-Factor with beta-catenin (TCF/b-cat) (AID 2282965). As to conditions: HepG2 TCF/beta-catenin cis-reporter transcription, actives raise or lower the signal. The method in brief:
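HepG2 cells transiently transfected with multiple cis-promoter-regulated reporter transcription units, so endogenous transcription factor activity is measured. Reporter mRNA read 24 hours after dosing by RT-PCR, fluorescent labelling and capillary electrophoresis; bidirectional fitting against DMSO.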

Test [20] in a line: ATG_TAL_CIS: Attagene CIS-FACTORIAL HepG2 Assay for human TAL Basal Promoter (AID 2282966).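 Note: background control endpoint measuring basal TAL promoter reporter mRNA not a specific factor.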 As to conditions: HepG2 Attagene cis-factorial TAL promoter reporter; actives raise or lower the signal. Put shortly:
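HepG2 cells transiently transfected with multiplexed cis-promoter reporter units, dosed 24 h. Reporter mRNA quantified by RT-PCR, 6-FAM labelling, HpaI digestion and capillary electrophoresis; TAL basal promoter serves as background control, fitted bidirectionally versus DMSO.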

Chain of Paired box protein Pax-6 (Homo sapiens) (P26367 whole entry, looked up): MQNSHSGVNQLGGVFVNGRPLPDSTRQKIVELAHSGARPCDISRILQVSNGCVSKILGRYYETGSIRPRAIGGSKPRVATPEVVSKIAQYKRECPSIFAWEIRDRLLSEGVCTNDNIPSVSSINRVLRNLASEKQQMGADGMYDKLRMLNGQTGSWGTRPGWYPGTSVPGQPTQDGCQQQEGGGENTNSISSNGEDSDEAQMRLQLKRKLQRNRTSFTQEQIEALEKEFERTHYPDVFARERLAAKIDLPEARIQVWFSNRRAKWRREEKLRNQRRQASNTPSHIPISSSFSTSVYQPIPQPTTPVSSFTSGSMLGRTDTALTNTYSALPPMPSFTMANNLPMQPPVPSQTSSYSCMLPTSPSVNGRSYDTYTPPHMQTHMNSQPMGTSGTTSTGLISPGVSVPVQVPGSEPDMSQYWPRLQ

As a reminder, the AC50 is the concentration at which the activity in the assay is half-maximal. As for `CCCCCCCCCCCCCCCCCC[N+](C)(C)C`, the concentration at half-maximal activity (AC50) in [1] was 44.4 µM (active); in test [2], 41.1 µM (active); in test [4], 6.61 µM (active); in [7], 6.9 µM (active); in test [9] it was 38.7 µM (active); in test [11] it was 39.2 µM (active). For the same compound, the concentration at half-maximal activity (AC50) was 40.1 µM (active) in test [13]; 5.86 µM (active) in [14]; 40.7 µM (active) in [16]; 16.5 µM (active) in [19]; 39.2 µM (active) in [20]. Further, the result in [3], in [5], in test [6], in [8], in test [10] and in test [12] was inactive. Also, the outcome in [15], in [17] and in test [18] was inactive.
With `O=C(OCc1ccccc1)c1ccccc1`, the call in test [1], in test [2], in test [3], in [4], in test [5] and in test [6] was inactive. Also, the outcome in test [7], in test [8], in test [9], in test [10], in test [11] and in test [12] was inactive. In addition, the compound was called inactive in test [13], in test [14], in [16], in test [17], in test [18] and in test [19]. Further, the result in test [20] was inactive. Moreover, the AC50 in [15] was 26.4 µM (active).
Take `C=CCOC(=O)C(=C)C`: the result in [1], in [2], in test [3], in test [4], in test [5] and in [6] was inactive. The outcome in [7], in test [8], in test [9], in test [10], in [11] and in test [12] was inactive. In addition, the outcome in test [13], in [14], in test [15], in test [16], in test [17] and in test [18] was inactive. Also, the compound was called inactive in [19] and in [20].
As for `O=C1CCCCCCCCCCCCCC1`, the call in [1], in test [2], in test [3], in [6], in test [7] and in [8] was inactive. Besides, the compound was called inactive in test [9], in [10], in test [11], in test [12], in test [13] and in test [14]. Besides, the compound was called inactive in [16], in test [18], in test [19] and in test [20]. Further, the concentration at half-maximal activity (AC50) in [4] was 49.4 µM (active); in test [5], 44.6 µM (active); in [15] it was 9.14 µM (active); in test [17], 47.6 µM (active).

The values above are taken from PubChem BioAssay (EPA / NIEHS).
